The nature of experiment [1]: APR_HepG2_CellCycleArrest_24hr: Apredica 24-hour HepG2 Assay for Cell Cycle Arrest (AID 2282905).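 Also: cell cycle arrest scored as ratio of 2N to 4N nuclear DNA content.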 The following applies: imaging, actives raise or lower the signal. The method, boiled down:
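After 24 h exposure at 0.39–200 uM in 0.5% DMSO, fixed cells received Hoechst 33342 staining. Imaging quantified per-nucleus DNA content; gain or loss fitted against DMSO controls.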

Experiment [2] can be described thus: APR_HepG2_StressKinase_1hr: Apredica 1-hour HepG2 Assay for Stress Kinase (AID 2282906). The conditions noted are these: HepG2 stress kinase (phospho-c-Jun) imaging, actives raise or lower the signal. Summed up:
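High-content imaging of phospho-c-Jun immunostaining (with Hoechst nuclear identification) after a 1 h exposure of HepG2 cells to 10 concentrations from 0.39 to 200 uM, final DMSO 0.5%. Fitted bidirectionally against DMSO.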

A short description of experiment [3]: APR_HepG2_NuclearSize_24hr: Apredica 24-hour HepG2 Assay for Nuclear Size (AID 2282907). The conditions noted are these: high-content imaging, actives raise or lower the signal. Summed up: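 Nuclear size from Hoechst 33342-stained, formaldehyde-fixed HepG2 nuclei imaged by high-content microscopy, after 24 h dosing at ten concentrations from 0.39 to 200 uM in 0.5% DMSO; gain or loss relative to DMSO baseline.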

Experiment [4] is described as follows: APR_HepG2_MicrotubuleCSK_24hr: Apredica 24-hour HepG2 Assay for Microtubule CSK Stabilty (AID 2282909). The conditions noted are these: HepG2 microtubule cytoskeleton imaging, actives raise or lower the signal. Summed up:
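Fixed HepG2 cells were stained for alpha-tubulin and imaged after 24 hr exposure to ten concentrations spanning 0.39–200 uM in 0.5% DMSO. Signal change was fitted in both directions relative to DMSO; taxol was the positive control.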

Experiment [5] is described as follows: APR_HepG2_MitoticArrest_24hr: Apredica 24-hour HepG2 Assay for Mitotic Arrest (AID 2282910). The conditions noted are these: high-content imaging, actives raise or lower the signal. Summed up: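 HepG2, 24 hr dosing, 0.39–200 uM, 0.5% DMSO final. Formaldehyde-fixed, Triton-permeabilised, anti-phospho-histone H3 plus Hoechst. ArrayScan imaging at 20x; bidirectional fit vs DMSO baseline.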

Experiment [6] is described as follows: APR_HepG2_MitoMembPot_24hr: Apredica 24-hour HepG2 Assay for Mitochondrial Membrane Potential (AID 2282911). The following applies: imaging, actives raise or lower the signal. The method, boiled down: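 HepG2, 24 hr dosing, 10 concentrations 0.39–200 uM, 0.5% DMSO final. Live-cell MitoTracker Red CMXRos 250 nM 30 min, then 3.7% formaldehyde fix. HCS fluorescence imaging, 20x; bidirectional fit vs DMSO baseline.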

The nature of experiment [7]: APR_HepG2_MitoMass_24hr: Apredica 24-hour HepG2 Assay for Mitochondrial Mass (AID 2282912). The following applies: high-content imaging, actives raise or lower the signal. The method, boiled down: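 Endpoint is MitoTracker Red CMXRos (250 nM, 30 min, pre-fixation) intensity from 20x high-content imaging, nuclei located by Hoechst. Human HepG2 cells received ten concentrations from 0.39 to 200 uM in 0.5% DMSO for 24 hr, duplicate wells. Bidirectional fit relative to DMSO.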

Experiment [8] can be described thus: APR_HepG2_p53Act_24hr: Apredica 24-hour HepG2 Assay for p53 Activation (AID 2282913).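 Also: p53 protein immunofluorescence averaged per cell in HepG2 with Hoechst nuclei.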 The conditions noted are these: high-content imaging, actives raise or lower the signal. The method, boiled down:
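Read-out: Cy5 immunofluorescence for p53 in fixed, permeabilized HepG2, imaged by HCS with Hoechst-defined nuclei. Dosing was 24 hr at 0.39–200 uM in 0.5% DMSO. Curves were fitted bidirectionally relative to DMSO.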

A short description of experiment [9]: APR_HepG2_CellCycleArrest_72hr: Apredica 72-hour HepG2 Assay for Cell Cycle Arrest (AID 2282914). The following applies: high-content imaging, actives raise or lower the signal. Summed up: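 HepG2, 72 hr exposure, 10-point 0.39–200 uM, duplicate, 0.5% DMSO final. Fix 3.7% formaldehyde 30 min RT, Triton X-100 0.5%, Hoechst 33342 2 ug/mL. ArrayScan 20x, six fields/well; DNA content per nucleus; bidirectional fit vs DMSO.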

Experiment [10] can be described thus: APR_HepG2_CellLoss_24hr: Apredica 24-hour HepG2 Assay for Cell Loss (AID 2282908).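 As to AC50: fit in both directions so a hit may be cell loss or gain.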 The conditions noted are these: high-content imaging. Summed up: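 Nuclei stained with Hoechst 33342 after formaldehyde fixation (3.7%) were imaged at 20x to count cells. Exposure lasted 24 hr, at ten concentrations from 0.39 to 200 uM in duplicate, with 0.5% v/v DMSO. Fit bidirectional, relative to DMSO.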

Several values for one entry are separate records, joined by “and”; a condition that tells them apart may be missing. Equal values may be shown once. Where a structure was tested more than once in an assay, its records may differ in their call. Activity calls are given as the source filed them. The calls were made as follows: active = hit-call score of the fitted dose curve at least 0.9, where 1 is the maximum; inactive = score below 0.9.

For `CCCN(CCOc1c(Cl)cc(Cl)cc1Cl)C(=O)n1ccnc1`, the AC50 in experiment [1] is 101 µM (active). Besides, the call in experiment [2], in [3], in experiment [4], in experiment [5], in experiment [6] and in [7] was inactive. Further, the call in experiment [8] and in experiment [9] was inactive.

Take `COC(=O)c1ccccc1S(=O)(=O)NC(=O)N(C)c1nc(C)nc(OC)n1`: the compound was called inactive in [1], in experiment [2], in experiment [3], in experiment [4], in experiment [5] and in experiment [6]. Moreover, the compound was classed as inactive in experiment [7], in experiment [8] and in experiment [9].

In the case of `C#CCN1C(=O)COc2cc(F)c(N3C(=O)C4=C(CCCC4)C3=O)cc21`, the compound was classed as inactive in experiment [1], in experiment [2], in experiment [3], in experiment [4], in [5] and in experiment [6]. Also, the compound was called inactive in experiment [7] and in [9].

Regarding `ClC1C(Cl)C(Cl)C(Cl)C(Cl)C1Cl` (centres undefined), the compound was classed as inactive in experiment [1], in experiment [2], in [3], in experiment [10], in [4] and in experiment [5]. The result in [6], in experiment [8] and in [9] was inactive. Moreover, the AC50 in experiment [9] was 141 µM (active).

For `CCC(C)Nc1c([N+](=O)[O-])cc(C(C)(C)C)cc1[N+](=O)[O-]` (centres undefined), the AC50 was 89 µM (active) in experiment [1]; 45.8 µM (active) in experiment [10]; 27.4 µM (active) in experiment [4]; 100 µM (active) in experiment [6]; 83.7 µM (active) in experiment [9]. The compound was classed as inactive in experiment [2], in experiment [3] and in experiment [5].

`O=[N+]([O-])c1c(Cl)c(Cl)c(Cl)c(Cl)c1Cl`: the compound was classed as inactive in experiment [1], in experiment [2], in [3], in [4], in experiment [5] and in experiment [6]. The call in experiment [7] and in experiment [8] was inactive. The AC50 in experiment [9] was 81.9 µM (active).

On to `O=C(Nc1ccccc1)Nc1cnns1`, for which the result in experiment [1], in experiment [2], in [3], in experiment [10], in [5] and in experiment [6] was inactive. Further, the compound was classed as inactive in [8] and in [9]. In [4], the AC50 is 68.9 µM (active).

For the compound `Clc1ccccc1-c1nnc(-c2ccccc2Cl)nn1`, the AC50 in [1] is 67.6 µM (active); in experiment [6] it was 59.5 µM (active). Moreover, the result in experiment [2], in experiment [3], in experiment [10], in experiment [4], in [5] and in experiment [7] was inactive. In addition, the result in experiment [9] was inactive.

With `CC[C@H](C)[C@H]1O[C@]2(C=C[C@@H]1C)C[C@@H]1C[C@@H](C/C=C(\C)[C@@H](O[C@H]3C[C@H](OC)[C@@H](O[C@H]4C[C@H](OC)[C@@H](O)[C@H](C)O4)[C@H](C)O3)[C@@H](C)/C=C/C=C3\CO[C@@H]4[C@H](O)C(C)=C[C@@H](C(=O)O1)[C@]34O)O2` (tested in a mixture with another compound), the AC50 is 12.7 µM (active) in experiment [1]; 22.3 µM (active) in [2]; 12.2 µM (active) in experiment [10]; 120 µM (active) in experiment [4]; 111 µM (active) in experiment [5]; 21.6 µM (active) in experiment [9]. For the same compound, the compound was classed as inactive in experiment [3], in [6] and in experiment [8].

As for `Oc1ccc(Cl)cc1Cc1ccccc1`, the AC50 in experiment [1] is 102 µM (active) [middle of 4 runs]; in experiment [2], 77.4 µM (active); in experiment [4], 34.7 µM (active) and 79.9 µM (active) and 97.3 µM (active); in experiment [5] it was 43.1 µM (active) and 76.7 µM (active) and 54 µM (active); in [8], 80.5 µM (active) and 50.5 µM (active); in experiment [9] it was 86.3 µM (active) [middle of 4 runs]. Further, the result in [1], in [3], in experiment [4], in experiment [5], in experiment [6] and in experiment [8] was inactive. In experiment [9], the outcome was inactive.

For the compound `N#CN`, the compound was called inactive in experiment [1], in experiment [2], in experiment [3], in [10], in [4] and in [5]. Moreover, the compound was called inactive in [6] and in experiment [9].

In the case of `CC(C)(C)C(O)C(Oc1ccc(Cl)cc1)n1cncn1` (centres undefined), the AC50 is 97.1 µM (active) and 78.4 µM (active) in experiment [1]; 105 µM (active) and 88.3 µM (active) and 39.4 µM (active) in experiment [9]. For the same compound, the compound was classed as inactive in experiment [1], in [2], in experiment [3], in experiment [4], in experiment [5] and in [6]. The result in experiment [8] and in experiment [9] was inactive.

Take `CNC(=O)CSP(=S)(OC)OC`: the call in experiment [1], in experiment [2], in [3], in experiment [10], in [4] and in experiment [5] was inactive. Moreover, the result in [6] and in [9] was inactive.

Values taken from PubChem BioAssay (EPA / NIEHS).
